Sampled rows, rich in hits. Any-hit rate of the full collection: about 4.6%.
Vaccinia Venus: inhibitors of vaccinia virus (Venus reporter); Vaccinia virus Venus reporter expression, fluorescence; AID 720580; 330,000 tested, 0.46% active; Potency, µM (titrated, usually from 36.5 µM), most hits filed as inhibitors; calls by dose curve; tested in A549 cells; note: nearly all actives have a fitted effect of over 30% in size
HCV inh: blocks hepatitis C virus | Huh7.5.1 HCVcc-Cre infection, luciferase reporter, 44 h | 340,000 tested, 3.4% active | AID 651820 | Potency, µM (titrated, usually from 41.8 µM), hits mostly inhibitors; active = well fitted inhibition curve with a large enough effect; inconclusive = small, poorly fitted or top-dose-only effect, or another doubt; inactive = no such curve, though single readings can be large or run the other way
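Compounds are dispensed onto cells plated 4 h earlier at 1,000 per well, with HCVcc-Cre virus (about 0.5 moi) added next. Following 44 h of culture, luminescent signal is measured for 15 sec after 15 min with substrate at room temperature.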
VACV mCherry inh: inhibitors of vaccinia virus infection (mCherry reporter signal); Vaccinia virus mCherry reporter infection, fluorescence; 310,000 tested, 0.63% active; Potency, µM (top dose mostly 36.5 µM), usual class: inhibitors; calls by dose curve; tested in A549 cells; note: nearly all actives have a fitted effect of over 35% in size
Lassa entry inh: inhibitors of Lassa virus binding or cell entry; Lassa virus pseudotype entry inhibition, cell reporter; Potency, µM (top dose mostly 37.9 µM), usual class: inhibitors; 300,000 tested, 1.2% active; AID 540256; calls by dose curve; tested in HEK293 cells; note: nearly all actives have a fitted effect of over 50% in size
MARV entry inh: blocks Marburg virus binding to or entry into cells. Marburg virus pseudotyped entry inhibition, cell reporter. Potency, µM (doses to about 37.8 µM), usual class: inhibitors. 300,000 tested, 1.8% active. AID 540276; calls by dose curve; tested in HEK293 cells
Large screens that a line does not name were inactive.

Oc1ccc2ccccc2c1CNc1ccc(Br)cc1	HCV inh 2.51µM (no result: Vaccinia Venus, VACV mCherry inh, Lassa entry inh, MARV entry inh)
COC(=O)C1=C(c2ccc(OCc3ccccc3)cc2)C[C@@H]2CC[C@H]1N2C(=O)NCc1ccccc1	HCV inh 10µM, VACV mCherry inh inconclusive (no result: Lassa entry inh, MARV entry inh)
COc1ccccc1NC(=O)Nc1nc(CC(=O)NCc2ccc(F)cc2)cs1	Vaccinia Venus inconclusive, HCV inh 7.08µM, VACV mCherry inh inconclusive, MARV entry inh inconclusive
O=C(CSc1oc(-c2ccco2)nc1S(=O)(=O)c1ccc(Br)cc1)c1ccccc1	none (no result: HCV inh)
O=C(c1ccc(Cl)cc1)C(CN1CCCCC1)c1ccccc1 (configuration not stated)	Vaccinia Venus 11µM, HCV inh 16µM, VACV mCherry inh inconclusive, Lassa entry inh inconclusive, MARV entry inh inconclusive
CN(C)S(=O)(=O)c1cccc(NC(=O)CCCSc2ccccc2)c1	HCV inh 11µM, Lassa entry inh inconclusive, MARV entry inh inconclusive
O=C(Nc1ccc2[nH]c3c(c2c1)CCCC3)c1ccco1	HCV inh 12.6µM, MARV entry inh inconclusive (no result: VACV mCherry inh)
C[n+]1c2n(c3ccccc31)N=C(c1ccc(-c3ccccc3)cc1)CS2	Vaccinia Venus inconclusive, HCV inh 7.1µM (no result: Lassa entry inh, MARV entry inh)
COc1cc2c(cc1NC(=O)Nc1cccc(C)c1)oc1ccccc12	HCV inh inconclusive
COc1ccc(OC)c(C2=NOC(C(=O)Nc3cc(C)nn3-c3ccccc3)C2)c1 (configuration not stated)	Vaccinia Venus inconclusive, VACV mCherry inh active
Cc1nc(N2CCN(Cc3ccc4c(c3)OCO4)CC2)c2cc(-c3ccccc3)sc2n1	HCV inh inconclusive, VACV mCherry inh inconclusive, MARV entry inh 7.9µM
Cc1cc2ccccn2c1C(=O)c1ccc([N+](=O)[O-])o1	Vaccinia Venus inconclusive, HCV inh 11.2µM, VACV mCherry inh inconclusive, Lassa entry inh inconclusive, MARV entry inh inconclusive
Cc1nc2c(-c3ccccc3)c(C)[nH]n2c(=O)c1Cc1ccccc1	HCV inh 10µM, VACV mCherry inh inconclusive, MARV entry inh inconclusive
O=C(CSc1ccccc1)N1CCCC(N2CCN(c3ccc(F)cc3)CC2)C1 (configuration not stated)	HCV inh 10µM, MARV entry inh inconclusive
CCOc1nc(Nc2ccc(OC)c(Cl)c2)nc(N2CCN(c3ccc(OC)cc3)CC2)n1	HCV inh 10µM, Lassa entry inh inconclusive, MARV entry inh inconclusive (no result: VACV mCherry inh)
COc1ccc(C(=O)N/N=C/c2c[nH]c3ccccc23)cc1	Lassa entry inh inconclusive
COc1ccc(/C=N/Nc2ccc(C(=O)O)cc2)cc1Br	Lassa entry inh inconclusive, MARV entry inh 3.2µM
CC[C@H](C)[C@@H]1OC(=O)[C@@H](C)[C@@H](CC)NC(=O)[C@H](C)N(C)C(=O)C(C)(C)C(=O)C(C)NC(=O)[C@H](Cc2ccccc2)N(C)C(=O)[C@H](C(C)C)N(C)C(=O)CNC(=O)[C@H](CC(C)C)N(C)C(=O)CNC1=O (some centres not stated)	Vaccinia Venus 2.24µM, VACV mCherry inh 2µM (no result: HCV inh, Lassa entry inh, MARV entry inh)
CC(=O)N1N=C(c2cccc(NS(=O)(=O)c3ccc(C)cc3)c2)CC1c1ccco1 (configuration not stated)	HCV inh 3.16µM, Lassa entry inh inconclusive, MARV entry inh inconclusive
Cc1nn(CC(=O)NC2CCCCC2)c(=O)c2cc3cc(F)ccc3n12	none (no result: HCV inh, Lassa entry inh)
O=C(/C=C/c1cccnc1)c1ccc(O)cc1	MARV entry inh inconclusive
COc1ccc(NS(=O)(=O)c2cc([N+](=O)[O-])ccc2N/N=C/c2c(C)[nH]c3ccccc23)cc1	HCV inh 11µM
COc1ccc(OC)c(-c2ccnc(-n3ncc(C(=O)NC(C)(C)CO)c3C3CC3)n2)c1	none (no result: HCV inh, Lassa entry inh, MARV entry inh)
CC(=O)N1c2ccc(S(=O)(=O)NCC3CCC(C(=O)N4CC(C)CC(C)C4)CC3)cc2CC1C (configuration not stated)	HCV inh 14µM (no result: Vaccinia Venus, VACV mCherry inh, Lassa entry inh, MARV entry inh)
COc1ccc(-n2nc(C(=O)c3cccs3)cc(-c3nc4ccccc4[nH]3)c2=N)cc1	HCV inh 11µM (no result: Vaccinia Venus, VACV mCherry inh)
NC(=O)N1c2ccccc2C=Cc2ccccc21	HCV inh inconclusive, Lassa entry inh inconclusive
COc1ccc(NC(=O)Cc2csc(NC(=O)Nc3ccccc3OC)n2)c(OC)c1	VACV mCherry inh inconclusive, MARV entry inh inconclusive
Cc1nn(C)c2c1c(C(F)(F)F)cc(=O)n2CC(=O)N1CCCCC1C (configuration not stated)	none (no result: HCV inh, MARV entry inh)
Cc1ncc(CO)c(/C=N/NC(=O)c2ccoc2C)c1O	HCV inh inconclusive, MARV entry inh inconclusive
CC(=O)c1cccc(NC(=O)c2ccc(-c3ccccc3[N+](=O)[O-])o2)c1	HCV inh inconclusive, Lassa entry inh inconclusive, MARV entry inh 4.61µM
O=C(CNC(=S)N(Cc1ccccc1F)C1CCCCC1)NCC1CCCO1 (configuration not stated)	Vaccinia Venus inconclusive, Lassa entry inh 4.47µM, MARV entry inh inconclusive
CC1=Nc2ccccc2/C1=C/c1c(O)[nH]c(=O)[nH]c1=O	none (no result: Vaccinia Venus, VACV mCherry inh, Lassa entry inh, MARV entry inh)
CC(=O)c1cccc(Nc2nc(-c3cccc([N+](=O)[O-])c3)cs2)c1	HCV inh 2.24µM, VACV mCherry inh inconclusive, Lassa entry inh inconclusive, MARV entry inh inconclusive
COc1cc(NC(=O)COc2ccccc2[N+](=O)[O-])ccc1NC(=O)c1cccs1	Vaccinia Venus inconclusive, HCV inh inconclusive, Lassa entry inh inconclusive, MARV entry inh inconclusive
Cc1nc2c(-c3ccc(Cl)cc3)c(C)[nH]n2c(=O)c1Cc1ccccc1	Vaccinia Venus inconclusive, HCV inh inconclusive, VACV mCherry inh 6.31µM, Lassa entry inh inconclusive, MARV entry inh 3.98µM
COC(=O)c1cc2oc(C)cc2n1CC(=O)Nc1ccc(C)cc1C	MARV entry inh inconclusive (no result: HCV inh, Lassa entry inh)
c1ccc(Nc2nc(N3CCOCC3)nc(N3CCOCC3)n2)cc1	Vaccinia Venus inconclusive, HCV inh inconclusive, MARV entry inh inconclusive (no result: VACV mCherry inh)
COc1cc(CCN2C(=O)NC(c3ccccc3)C(C(C)=O)=C2C)cc(OC)c1OC (configuration not stated)	none (no result: Vaccinia Venus, HCV inh, VACV mCherry inh, Lassa entry inh)
COc1ccc(N(C(=O)Nc2ccc(Cl)cc2)C2=NCCC2)cc1	HCV inh inconclusive, Lassa entry inh 6.51µM
c1ccc(Nc2ncnc3sc4c(c23)CCC4)cc1	HCV inh inconclusive
Cn1nccc1NC(=O)Nc1cccc(Cl)c1Cl	MARV entry inh inconclusive
C#CCn1c(=NC(=O)c2ccco2)sc2cccc(Cl)c21	none
Nc1nc(Nc2ccccc2)nc(NC2CCCCC2)c1[N+](=O)[O-]	Vaccinia Venus inconclusive, HCV inh 10µM, VACV mCherry inh inconclusive, Lassa entry inh inconclusive, MARV entry inh inconclusive
COc1cccc(NC(=O)/C=C/c2ccco2)c1	MARV entry inh inconclusive
CCN(CC)c1ccc2nc3ccc(N)cc3[n+](-c3ccccc3)c2c1	HCV inh 5.01µM, Lassa entry inh 8.91µM, MARV entry inh inconclusive
Fc1ccc(-c2cc3nc4c(c(N5CCOCC5)n3n2)CCCC4)cc1	HCV inh inconclusive, Lassa entry inh inconclusive, MARV entry inh inconclusive
Nc1c(C(=O)Nc2ccc3c(c2)OCCO3)nnn1Cc1ccc(F)cc1	none
O=S(=O)(Nc1ccc(Cc2ccncc2)cc1)c1ccc(Cl)c(Cl)c1	HCV inh 7.9µM, MARV entry inh inconclusive (no result: Vaccinia Venus, VACV mCherry inh)
CCCc1nc(SCC(=O)c2ccc(OC)cc2)c2ccccc2n1	HCV inh 13µM, MARV entry inh inconclusive
